According to PubChem BioAssay AID1159580 (chemical genetic matrix, 2015):
About 2,000 (36%) of roughly 5,500 compounds were called active. About 18% were inconclusive and are not listed. No stated cut-off is given here; in the data, active means normalized growth mostly below about 0.91 (no sharp cut-off); inconclusive means no clear call, values can overlap the other calls; inactive means mostly above about 0.92. The list shows a part of the results.

Experiment: chemical genetic growth profiling, strain panel (AID 1159580);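 further: tested at 20 µM; growth read once vehicle control cultures reached saturation at 30 °C; 1 = growth at the plate median or of vehicle wells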
Settings: growth OD

Measured: normalized growth

CCCN(CCC)c1c([N+](=O)[O-])cc(C(F)(F)F)cc1[N+](=O)[O-]
inactive: S. cerevisiae deletion strains, locus YJR075W, strain HOC1, stronger effect = lower value 0.994 | S. cerevisiae deletion strains, locus YKL009W, strain mrt4, stronger effect = lower value 1.03 | S. cerevisiae deletion strains, locus YKL068W, stronger effect = lower value 1.01 | S. cerevisiae deletion strains, locus YKL085W, strain MDH1 (second series), stronger effect = lower value 1 | S. cerevisiae deletion strains, locus YKL085W, strain MDH1, stronger effect = lower value 1 | S. cerevisiae deletion strains, locus YKL160W, strain elf1, stronger effect = lower value 1 | S. cerevisiae deletion strains, locus YKL190W, strain CNB1, stronger effect = lower value 1.01 | S. cerevisiae deletion strains, locus YKR001C, strain vps1, stronger effect = lower value 1.03 | S. cerevisiae deletion strains, locus YKR026C, strain gcn3, stronger effect = lower value 0.97 | S. cerevisiae deletion strains, locus YKR091W, strain srl3, stronger effect = lower value 0.999 | S. cerevisiae deletion strains, locus YLL001W, strain dnm1, stronger effect = lower value 0.999 | S. cerevisiae deletion strains, locus YLL026W, stronger effect = lower value 0.999 | S. cerevisiae deletion strains, locus YLL041C, strain sdh2, stronger effect = lower value 1 | S. cerevisiae deletion strains, locus YLR027C, strain aat2, stronger effect = lower value 1.01 | S. cerevisiae deletion strains, locus YLR039C, strain RIC1, stronger effect = lower value 0.99 | S. cerevisiae deletion strains, locus YLR058C, strain SHM2, stronger effect = lower value 1 | S. cerevisiae deletion strains, locus YLR102C, strain apc9, stronger effect = lower value 1.01 | S. cerevisiae deletion strains, locus YLR113W, strain HOG1, stronger effect = lower value 1.02 | S. cerevisiae deletion strains, locus YLR221C, strain rsa3, stronger effect = lower value 1 | S. cerevisiae deletion strains, locus YLR258W, strain gsy2, stronger effect = lower value 0.984 | S. cerevisiae deletion strains, locus YLR262C, strain YPT6 (second series), stronger effect = lower value 0.989 | S. cerevisiae deletion strains, locus YLR262C, strain YPT6, stronger effect = lower value 1.04 | S. cerevisiae deletion strains, locus YLR268W, strain sec22, stronger effect = lower value 1.02 | S. cerevisiae deletion strains, locus YLR320W, strain mms22, stronger effect = lower value 1.01 | S. cerevisiae deletion strains, locus YLR330W, strain CHS5, stronger effect = lower value 1.02 | S. cerevisiae deletion strains, locus YLR342W, strain FKS1 (second series), stronger effect = lower value 1.04 | S. cerevisiae deletion strains, locus YLR342W, strain FKS1, stronger effect = lower value 1.04 | S. cerevisiae deletion strains, locus YLR357W, strain rsc2, stronger effect = lower value 1.13 | S. cerevisiae deletion strains, locus YLR370C, strain arc18, stronger effect = lower value 1 | S. cerevisiae deletion strains, locus YLR371W, strain rom2, stronger effect = lower value 1.02 | S. cerevisiae deletion strains, locus YLR384C, strain iki3, stronger effect = lower value 1.02 | S. cerevisiae deletion strains, locus YLR418C, strain cdc73, stronger effect = lower value 1 | S. cerevisiae deletion strains, locus YML016C, strain PPZ1, stronger effect = lower value 0.982 | S. cerevisiae deletion strains, locus YML032C, strain rad52, stronger effect = lower value 1.02 | S. cerevisiae deletion strains, locus YML120C, strain ndi1, stronger effect = lower value 0.985 | S. cerevisiae deletion strains, locus YML124C, strain tub3, stronger effect = lower value 1.02 | S. cerevisiae deletion strains, locus YMR058W, strain fet3, stronger effect = lower value 0.989 | S. cerevisiae deletion strains, locus YMR078C, strain ctf18, stronger effect = lower value 1.02 | S. cerevisiae deletion strains, locus YMR125W, strain sto1, stronger effect = lower value 1.01 | S. cerevisiae deletion strains, locus YMR129W, stronger effect = lower value 1.01 | S. cerevisiae deletion strains, locus YMR205C, strain PFK2, stronger effect = lower value 0.977 | S. cerevisiae deletion strains, locus YMR223W, strain ubp8, stronger effect = lower value 1.01 | S. cerevisiae deletion strains, locus YMR231W, strain pep5, stronger effect = lower value 1.01 | S. cerevisiae deletion strains, locus YMR263W, strain SAP30, stronger effect = lower value 0.984 | S. cerevisiae deletion strains, locus YMR307W, strain GAS1, stronger effect = lower value 0.973 | S. cerevisiae deletion strains, locus YNL067W, strain RPL9B, stronger effect = lower value 1.01 | S. cerevisiae deletion strains, locus YNL071W, strain lat1, stronger effect = lower value 1 | S. cerevisiae deletion strains, locus YNL128W, strain TEP1, stronger effect = lower value 1 | S. cerevisiae deletion strains, locus YNL153C, strain GIM3, stronger effect = lower value 0.995 | S. cerevisiae deletion strains, locus YNL183C, strain NPR1, stronger effect = lower value 0.915 | S. cerevisiae deletion strains, locus YNL209W, strain ssb2, stronger effect = lower value 1.02 | S. cerevisiae deletion strains, locus YNL233W, strain BNI4, stronger effect = lower value 0.981 | S. cerevisiae deletion strains, locus YNL248C, strain rpa49, stronger effect = lower value 1.04 | S. cerevisiae deletion strains, locus YNL250W, strain rad50, stronger effect = lower value 1.01 | S. cerevisiae deletion strains, locus YNL271C, strain bni1, stronger effect = lower value 1.01 | S. cerevisiae deletion strains, locus YNL298W, strain CLA4, stronger effect = lower value 1.02 | S. cerevisiae deletion strains, locus YNL307C, strain MCK1, stronger effect = lower value 1.01 | S. cerevisiae deletion strains, locus YNL322C, strain KRE1 (second series), stronger effect = lower value 1 | S. cerevisiae deletion strains, locus YNL322C, strain KRE1, stronger effect = lower value 1 | S. cerevisiae deletion strains, locus YNR049C, strain mso1, stronger effect = lower value 1.02 | S. cerevisiae deletion strains, locus YNR052C, strain pop2, stronger effect = lower value 1.02 | S. cerevisiae deletion strains, locus YOL006C, strain TOP1, stronger effect = lower value 1.01 | S. cerevisiae deletion strains, locus YOL012C, strain htz1 0.879 | S. cerevisiae deletion strains, locus YOL147C, strain pex11, stronger effect = lower value 1.01 | S. cerevisiae deletion strains, locus YOR001W, strain rrp6, stronger effect = lower value 1.01 | S. cerevisiae deletion strains, locus YOR061W, strain CKA2, stronger effect = lower value 1 | S. cerevisiae deletion strains, locus YOR069W, strain VPS5, stronger effect = lower value 0.998 | S. cerevisiae deletion strains, locus YOR070C, strain gyp1, stronger effect = lower value 0.993 | S. cerevisiae deletion strains, locus YOR080W, strain dia2, stronger effect = lower value 1.01 | S. cerevisiae deletion strains, locus YOR083W, strain WHI5, stronger effect = lower value 1.01 | S. cerevisiae deletion strains, locus YOR106W, strain vam3, stronger effect = lower value 1.02 | S. cerevisiae deletion strains, locus YOR136W, strain idh2, stronger effect = lower value 1.02 | S. cerevisiae deletion strains, locus YOR144C, strain elg1, stronger effect = lower value 1.02 | S. cerevisiae deletion strains, locus YOR184W, strain ser1, stronger effect = lower value 1.02 | S. cerevisiae deletion strains, locus YOR231W, strain MKK1, stronger effect = lower value 0.986 | S. cerevisiae deletion strains, locus YOR265W, strain rbl2, stronger effect = lower value 1.01 | S. cerevisiae deletion strains, locus YOR270C, strain vph1, stronger effect = lower value 0.993 | S. cerevisiae deletion strains, locus YOR290C, strain snf2, stronger effect = lower value 0.987 | S. cerevisiae deletion strains, locus YOR316C, strain cot1, stronger effect = lower value 1.01 | S. cerevisiae deletion strains, locus YPL051W, strain arl3, stronger effect = lower value 1.01 | S. cerevisiae deletion strains, locus YPL055C, strain LGE1, stronger effect = lower value 1.06 | S. cerevisiae deletion strains, locus YPL078C, strain atp4, stronger effect = lower value 0.968 | S. cerevisiae deletion strains, locus YPL106C, strain sse1, stronger effect = lower value 1.05 | S. cerevisiae deletion strains, locus YPL240C, strain hsp82, stronger effect = lower value 0.988 | S. cerevisiae deletion strains, locus YPL241C, strain CIN2, stronger effect = lower value 1.01 | S. cerevisiae deletion strains, locus YPL256C, strain CLN2, stronger effect = lower value 0.961 | S. cerevisiae deletion strains, locus YPR119W, strain clb2, stronger effect = lower value 1.01 | S. cerevisiae deletion strains, locus YPR141C, strain kar3, stronger effect = lower value 1 | S. cerevisiae deletion strains, locus YPR163C, strain tif3, stronger effect = lower value 1.02 | S. cerevisiae deletion strains, locus YPR167C, strain met16, stronger effect = lower value 1.01 | S. cerevisiae deletion strains, strain wtn01, stronger effect = lower value 1.02 | S. cerevisiae strains, strain wild type, stronger effect = lower value 1.01
